# Assay outcomes deposited in PubChem BioAssay by several laboratories.
# CFTR F508del cor: CFTR F508del correction in bronchial cells | CFBE cells, YFP halide quenching; stimulated with forskolin plus potentiator P3; % fluorescence drop versus neutral controls | activity (quench increase), % at 7.58 µM | 350,000 tested, 0.36% active;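 active = mean added fluorescence quench of at least 8% versus neutral control, with both replicates also reaching 8%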;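 note: cells transiently co-express mutant CFTR-F508del with the halide-sensitive YFP; corrector assay measuring rescue of mutant channel to the surface after 24 h compound exposure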
# FXN GAA850 act: increases GAA850 frataxin promoter reporter activity; 360,000 tested, 0.56% active; activation, % at 6 µM; AID 540364; HEK293 lucGAA850 FXN promoter luciferase reporter, 24 h; percent of 10 µM SAHA response;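 active = activation above the average of all compounds screened plus 3 SD, cutoff fixed separately per campaign, cut at about 7.5% in these data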;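 note: 0% = DMSO wells and 100% = 10 µM SAHA wells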
# EWS-Fli block: blocks EWS/Fli oncoprotein-driven transcription; inhibition, % at 12.6 µM; AID 651661; 350,000 tested, 0.67% active; A673 NR0B1-luciferase reporter, viability-normalised;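 active = mean inhibition of at least 50% after viability correction, with every replicate also passing that limit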;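 note: firefly luciferase signal divided by Alamar Blue viability fluorescence both relative to DMSO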
# Env fusion inh: HIV envelope-mediated fusion inhibition; 360,000 tested, 1.1% active; inhibition, % at 12.3 µM; AID 651610; HeLa-JRFL Env/CEM21 cell fusion, luciferase;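 active = mean replicate inhibition score of at least 50 and every replicate individually at or above 50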;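 note: 0% = plate neutral controls and 100% = maraviroc near 300 nM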
# PAX8 reporter: lowers PAX8-driven luciferase in RMG-I cells; inhibition, % at 12.6 µM; 360,000 tested, 1.2% active; AID 652154; RMG-I TPO-luciferase reporter, SteadyGlo, 24 h;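 active = mean replicate inhibition at least 60% with every replicate also reaching 60%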;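 note: luciferase light reporting Pax8 driven TPO promoter activity; plate controls were median of neutral control wells for no effect and mitoxantrone controls for full effect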
# * marks the source's active call; other numbers are inactive results; / = no result given; [ ] = another dose, or the depositor's remark. This is a sample that favours compounds with a hit; in the whole collection about 2.5% have one here.
SMILES,CFTR F508del cor,FXN GAA850 act,EWS-Fli block,Env fusion inh,PAX8 reporter
Cc1cccc(S(=O)(=O)N2CC[C@@H]3[C@H](CO)N(C)c4ccc(C#Cc5ccc(F)cc5)cc4[C@@H]32)c1,4.1,/,19.3,/,91.0*
C[C@@H]1CN([C@H](C)CO)C(=O)CCCn2nncc2CO[C@H]1CN(C)C(=O)Nc1ccnc(N2CCOCC2)c1,1.4,-0.4,-3.6,7.0,-6.5
COc1cccc(C(=O)NCCSc2c(C)[nH]c3ccccc23)c1OC,0.8,1.3,12.2,3.8,22.5
C[C@@H]1CN([C@H](C)CO)S(=O)(=O)c2ccc(C#Cc3ccc(F)cc3)cc2O[C@@H]1CN(C)C(=O)CN(C)C,-3.9,/,5.0,10.3[16.7 µM],/
COCCNC(=O)c1ccccc1NC(=O)c1ccccc1N(C)S(=O)(=O)c1ccc(C)cc1,/,2.9,/,/,/
C#C[C@]1(O)CC[C@H]2[C@@H]3CCc4cc(OC)ccc4[C@H]3CC[C@@]21C,8.4*,3.2,-8.9,3.6,-31.6
COc1cc(NC(=O)c2ccc([N+](=O)[O-])o2)ccc1NC(=O)c1ccco1,-2.7,4.8,/,-51.7,89.9*
COC(=O)[C@@H]1[C@@H](CO)[C@@H]2Cn3c(ccc(-c4ccccc4)c3=O)[C@@H]2N1CC1CCCCC1,-1.7,/,16.5,/,37.4
FC(F)(F)c1nc(-c2cccs2)ncc1-c1nnnn1-c1ccc(Cl)cc1,/,-4.4,/,69.9*,/
N#C[C@H]1[C@H](c2ccc(C#Cc3ccccc3F)cc2)[C@H](CO)N1C(=O)C1CCC1,0.9,/,65.6*,-1.1[16.7 µM],87.0*
C[C@@H]1CCCCO[C@H](CN(C)C(=O)Nc2ccc(C(F)(F)F)cc2)[C@@H](C)CN([C@H](C)CO)C(=O)c2cc(NS(=O)(=O)c3ccccc3)ccc2O1,0.9,/,3.0,-29.4[16.7 µM],7.1
O=C(Nc1ccc(F)cc1)N1[C@H](CO)[C@@H]2c3ccccc3NC[C@@H]21,-1.7,/,-17.0,/,-19.3
CC1CCCC(NC(=O)COC(=O)c2ccccc2Sc2ccccc2C#N)C1C (stereo not drawn),0.3,-2.9,2.1,/,132.7*
CC/C(=C/c1ccccc1)c1cccc2[nH]c3c(OC)cccc3c12,3.4,-0.1,1.7,58.1*,-2.8
O=C(N[C@H]1CC[C@H](CCn2cc(-c3ccccn3)nn2)O[C@H]1CO)c1ccncc1,1.4,/,0.4,-4.4[16.7 µM],-7.3
COc1ccccc1CN(C)C[C@@H]1OCc2cnnn2CCCC(=O)N([C@H](C)CO)C[C@@H]1C,-0.8,/,4.1,1.9[16.7 µM],/
O=C(C[C@H]1C=C[C@@H](NC(=O)CC2CC2)[C@@H](CO)O1)NCC(F)(F)F,-1.7,/,/,/,/
C=C(NC(=O)C(=C)NC(=O)c1csc(C2=NC3c4csc(n4)C4NC(=O)c5csc(n5)C(C(C)(O)C(C)O)NC(=O)C5CSC(=N5)/C(=C/C)NC(=O)C(C(C)O)NC(=O)c5csc(n5)C3(CC2)NC(=O)C(C)NC(=O)C(=C)NC(=O)C(=C)NC(=O)C(C(C)C)NC2C=Cc3c(C(C)O)cc(nc3C2O)C(=O)OC4C)n1)C(N)=O (stereo not drawn),-3.2,-4.1,74.2*,3.7,46.4
NC(=O)CC(NC(=O)c1ccccc1)c1ccc(N2CCC(Cc3ccccc3)CC2)c([N+](=O)[O-])c1 (stereo not drawn),1.1,-0.8,21.8,86.5*,11.8
Cc1cc(N2CCCC2)c(F)cc1/C=C\[N+](=O)[O-],28.1*,-0.9,-5.8,-148.7,9.2
OCCOCCn1c(CCNc2nc(-c3ccc(Cl)cc3)cs2)nc2cc(Cl)c(Cl)cc21,-0.1,0.9,11.2,81.1*,3.8
COc1cc(C(=O)N2CCN(c3ncnc4sc(C)c(C)c34)CC2)cc(OC)c1OC,/,-1.1,/,81.7*,/
Cc1cc2c(c(C)c1CCO[C@@H]1O[C@H](CO)[C@@H](O)[C@H](O)[C@H]1O)C(=O)[C@@H](C)[C@@H]2O,2.8,0.0,-15.4,-469.4,85.7*
CCCNC(=O)N1C[C@H](C)[C@@H](OC)CN(C)C(=O)c2ccc(NC(=O)CCC)cc2OC[C@H]1C,-0.3,/,1.8,/,-0.8
C[C@H](CO)N1C[C@H](C)[C@@H](CN(C)C(=O)c2ccncc2)Oc2ncc(C#CC3CCCCC3)cc2C1=O,-1.7,/,-5.1,-6.4[16.7 µM],-13.1
CC(C)(C)c1ccc(C(=O)c2c[nH]c(C(=O)NCc3cccnc3)c2)cc1,/,-0.9,/,31.4,/
